TDP1 cell CPT – DT40-hTDP1 cell growth loss with CPT | chicken DT40 Tdp1-/-;hTDP1 cells + 20 nM CPT, ATP luminescence, 48 h | Potency, µM (titrated, usually from 46.2 µM), most hits filed as inhibitors | 420,000 compounds, 12% hits | AID 686979; also: nearly all actives have a fitted effect of over 55% in size
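Cell growth measured by CellTiter-Glo luminescence after a minimum 48 h, 37 C compound exposure with 20 nM CPT in Tdp1-knockout DT40 cells stably expressing hTDP1, seeded 400/well; qHTS titration format.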
RORgamma inh – blocks mouse ROR gamma transcriptional activity; P51450; Drosophila S2 Gal4-RORgamma UAS-luciferase reporter, 20 h; Potency, µM (highest dose often 53.6 µM), hits mostly inhibitors; 310,000 compounds, 5.4% hits; AID 2551; also: nearly all actives have a fitted effect of over 60% in size
Target sequence (P51450 whole entry, looked up, the tested form may be a part): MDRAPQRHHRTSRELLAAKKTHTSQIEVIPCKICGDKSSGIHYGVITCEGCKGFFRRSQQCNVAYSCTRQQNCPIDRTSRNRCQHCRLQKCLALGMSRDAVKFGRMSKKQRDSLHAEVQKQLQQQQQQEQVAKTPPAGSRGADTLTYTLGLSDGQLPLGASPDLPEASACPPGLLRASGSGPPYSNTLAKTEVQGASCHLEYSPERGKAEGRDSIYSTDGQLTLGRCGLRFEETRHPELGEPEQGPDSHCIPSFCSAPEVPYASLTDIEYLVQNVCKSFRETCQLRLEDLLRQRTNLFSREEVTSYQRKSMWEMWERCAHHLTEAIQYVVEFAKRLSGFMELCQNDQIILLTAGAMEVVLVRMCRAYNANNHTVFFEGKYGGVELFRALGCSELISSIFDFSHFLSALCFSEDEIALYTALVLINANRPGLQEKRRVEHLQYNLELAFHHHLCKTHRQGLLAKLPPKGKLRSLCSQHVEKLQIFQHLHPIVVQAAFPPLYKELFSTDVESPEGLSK
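Compounds are pin-transferred onto Drosophila Schneider cells expressing a copper-inducible Gal4–ROR gamma transactivation domain fusion. After 1 hr, copper sulfate is added to 700 uM final; luciferase is read 20 hr later.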
DT40 TDP1 no CPT – qHTS for Inhibitors of human tyrosyl-DNA phosphodiesterase 1 (TDP1): qHTS in cells in absence of CPT; DT40 Tdp1-/- hTDP1 cells, no CPT, ATP luminescence, 48 h; Potency, µM (highest dose often 46.2 µM), hits mostly inhibitors; 420,000 compounds, 15% hits; also: nearly all actives have a fitted effect of over 55% in size
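Luminescent ATP content (CellTiter-Glo) served as the growth readout. Knockout chicken DT40 cells expressing human TDP1 were exposed to compounds without camptothecin for a minimum 48 hr at 37 °C.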
IL1B secr inh – inflammasome signaling inhibition, IL-1 beta readout. 360,000 compounds, 4.7% hits. AID 743279. activity change, % at 57.5 µM. THP-1 LPS/ATP IL-1B secretion, AlphaLISA, 16 h; active compounds read low; in the data active = activity change below about -50%; inconclusive = mostly about -30% to -49%
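Secreted IL-1B measured by AlphaLISA bead assay after 16 h compound exposure of THP-1 cells; compounds (final up to 57.5 uM) added 1 h before LPS (250 ng/mL) and ATP (1.25 mM) stimulation; lower signal means less secretion.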
Gal4-VP16 FLuc – counter-screen for ROR gamma inhibitors: Gal4-VP16 reporter; Drosophila S2 Gal4-VP16 UAS-luciferase, luminescence, 20 h; Potency, µM (top dose mostly 53.6 µM), actives largely listed as inhibitors; 310,000 compounds, 3.5% hits;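 also: Gal4-VP16 expression switched on by copper sulfate through the metallothionein promoter; nearly all actives have a fitted effect of over 50% in size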
ELG1 repair inh – blocks ELG1-dependent DNA repair in HEK293T cells. HEK293T ELG1-luciferase reporter, luminescence, 16 h; DNA damage induced by 5-fluorouridine. Potency, µM (top dose mostly 46.1 µM), most hits filed as inhibitors. 330,000 compounds, 2.3% hits. AID 504467; also: nearly all actives have a fitted effect of over 55% in size
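Reporter activity after DNA damage by 5-fluorouridine is monitored. Compound-treated cells incubate 16 hr at 37 °C, then ONE-Glo is added for 30 min before luminescence reading.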
Hits are given with their value; - = inactive; ? = inconclusive; . = not tested or not shown; [ ] = remark or other dose. Rows were chosen to be rich in hits. Some 21% of all compounds tested hit in one or more screens of this group. Unless noted, calls follow the shape of the dose curve; as a rule, active = well fitted curve in the direction sought with a large enough effect; inconclusive = small, poorly fitted or top-dose-only effect, or another doubt; inactive = no such curve, though single readings can be large; an effect the other way counts as inactive or inconclusive.

SMILES	TDP1 cell CPT	RORgamma inh	DT40 TDP1 no CPT	IL1B secr inh	Gal4-VP16 FLuc	ELG1 repair inh
COc1cc2nc(CN3CCC(C(O)(c4ccccc4)c4ccccc4)CC3)[nH]c(=O)c2cc1OC	?	-	18µM	-	-	?
CCCN(CCC)c1ccc(/C=C/c2ccc3cc(OCC)ccc3n2)cc1	?	-	23.1µM	-	-	?
COc1ccc(CCN2C(=O)C3C4CC(C5C(C(N)=O)=NOC45)C3C2=O)cc1OC (stereo unspecified)	-	-	-	-	-	-
Cn1nnc(NC(=S)NC(=O)c2ccc3ccccc3c2)n1	-	.	-	-	.	.
N=c1oc2ccc(Br)cc2cc1C(=O)NC1CCCCCC1	16µM	-	9.2µM	-	-	-
COc1ccc(CN(CCN(C)C)c2ncccn2)cc1	-	-	-	.	-	.
Cc1cccc(C(O)c2ncc(-c3ccccc3)[nH]2)c1C (stereo unspecified)	18µM	.	-	-	.	.
CN1CCN(C2=Cc3ccccc3Sc3cc(F)c(Cl)cc32)CC1	?	?	29µM	-62	?	-
C/C(=N\Nc1nc(C)cc(-c2ccccc2)n1)c1ccc(F)cc1	?	3.2µM	7.3µM	-	7.1µM	-
CNC(=S)N1CCC(C(=O)c2ccc(Cl)cc2)CC1	-	.	-	-	.	.
COc1cc(Cl)ccc1OCc1cc(C(=O)N(C)Cc2cccc3cnccc23)no1	14.6µM	-	11.6µM	-63.7	-	-
COc1ccccc1/C=N/Nc1cc(C)nc2ccc(C)cc12	?	-[1.91 µM]	-	-	-	?
CN1OC[C@@H]2CN(S(=O)(=O)c3cccc4ccccc34)[C@H](c3ccc(-c4cccnc4)cc3)C[C@@H]21	?	.	18µM	-	.	.
O=C(CCSc1nc(-c2ccco2)cc(C(F)(F)F)n1)N1CCN(c2ccccc2)CC1	?	-	20.6µM	-	-	-
Oc1ccc(-c2onc(C(F)(F)F)c2-c2cscn2)c(O)c1	?	?	20.6µM	-	-	-
COc1cccc(NC(=O)c2oc3ccccc3c2NC(=O)c2ccccc2C)c1	10µM	.	?	.	.	.
Cc1ccc(S(=O)(=O)n2ccc3cccnc32)cc1	-	-	-	?	-	-
COc1ccc(Cl)c2sc(N3CCN(C(=O)c4ccco4)CC3)nc12	?	.	?	-	.	?
COc1ccccc1NC(=O)N1CCCC1C(=O)NCCc1ccccc1 (stereo unspecified)	-	-	-	-	-	-
CC1Cc2ccccc2N1S(=O)(=O)c1cccc(C(=O)N2Cc3ccccc3CC2C(N)=O)c1 (stereo unspecified)	16.4µM	.	8.2µM	-	.	-
C[C@@H]1C(=O)CC2C(C)(C)CCC[C@]2(C)[C@@]1(O)CCc1ccoc1 (stereo partly specified)	-[9.04 µM]	-	-[9.04 µM]	.	-	.
O=C(NN1C(=O)/C(=C/c2ccc(O)cc2)SC1=S)c1cccc(O)c1	?	-	?	-	-	-
O=C(NCc1ccc(N2CCCC2=O)cc1)Nc1cccc(Cl)c1	-	-	?	-61	-	?
COc1ccc(-n2cc(C(=O)O)c3ccccc3c2=O)cc1	-	-	-	-	-	-
Cc1c(C)n(Cc2ccccc2)c2ccc(C(=O)OCCN(C)C)cc12	?	?	12µM	-	-	-
SMILES	TDP1 cell CPT	RORgamma inh	DT40 TDP1 no CPT	IL1B secr inh	Gal4-VP16 FLuc	ELG1 repair inh
COCCNC(=O)/C(C#N)=C/c1c(N2CCN(C)CC2)nc2c(C)cccn2c1=O	-	-	-	-	-	-
CCNC(=O)/C(C#N)=C/c1c(N2CCN(c3ccccc3)CC2)nc2ccccn2c1=O	?	-	?	-	-	-
COc1ccccc1-c1cc(C(=O)N2CCOCC2)no1	-	-	-	-	-	?
Nc1c(C(=O)Nc2ccc3c(c2)OCCO3)nnn1CCc1ccccc1	4.61µM	?	3.26µM	-	-	?
Cc1cccc(C)c1OCc1cc(C(=O)N2CCCC2c2nonc2C)no1 (stereo unspecified)	?	-	?	-	-	?
NC1(C(=O)O)CC(C(=O)O)C1 (stereo unspecified)	-	-	-	.	-	.
COc1cccc(-n2cc(C(=O)Nc3cccc(C(F)(F)F)c3)c3ccccc3c2=O)c1	16.4µM	.	?	.	.	.
COc1ccc(-n2cnnc2SCC(=O)N2CCN(c3ccccc3)CC2)cc1	-	-	?	-	-	?
O=C1CSc2ccc(C(=O)NCCc3ccc(Cl)cc3Cl)cc2N1	?	.	15µM	-	.	26µM
CCC[C@@H](O)c1cc2cc(OC)c(OC)cc2c(=O)o1	?	.	?	-	.	-
CN1CCN(c2nc(-c3ccc(Cl)c(Cl)c3)nc3ccccc23)CC1	.	-	.	.	-	-
CCC(C(=O)Nc1nnc2n1CCS2)c1ccccc1 (stereo unspecified)	-	.	-	.	.	.
COc1ccc(-c2cc(C3CCN(Cc4ccc([N+](=O)[O-])cc4)CC3)[nH]n2)cc1	-	-	?	-84	-	?
Cc1ccc2nc(Cl)c(CN(Cc3cccs3)C(=O)C3CC3)cc2c1	?	-	-	-	-	-
COc1ccc(NC(=O)c2cc(C)nc3ccccc23)cc1S(=O)(=O)N1CCOCC1	-	.	-	-	.	-
O=C(NC(=S)Nc1cccnc1)c1cccs1	-	10µM	-	-	-	?
CC(C)(C)NC(=O)c1ccc2c(c1)N(CC(=O)N1CCCC1)C(=O)C(C)(C)O2	-	0.63µM	-	-	-	-
CCn1c(N2CCN(S(=O)(=O)c3ccc(Cl)cc3)CC2)nc2ccccc21	15µM	?	15µM	-87	?	15µM
Cc1ccc(F)c(S(=O)(=O)NC(=O)C2(C)CCN2C(=O)Cc2ccsc2)c1 (stereo unspecified)	-	.	-	-	.	.
CCOC(=O)c1cccc(NC(=O)Nc2ccc(OCC)cc2)c1	?	-	?	-	-	?
O=C(c1ccc([N+](=O)[O-])o1)N1CCc2ccccc2C1	21µM	-	15µM	-	-	-

Screening data: PubChem, National Center for Advancing Translational Sciences (NCATS)
